Hit rate of the full screen: of about 360,000 compounds, about 3,100 (0.86%) were called active. For the sample, actives were picked, then their nearest neighbours and some compounds at random. A number with no mark means an inactive call.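 Rule for the calls: active = inhibition or corrected inhibition above about 18%, plus a signal ratio from 0.5 to 1.5 (limit read from the data, passing the limit was not always enough); inactive = the rest.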

The target of this assay is Neuropilin-1 (Homo sapiens) (UniProt O14786). Kind of assay: modulators of CendR peptide binding to NRP-1, primary screen, biochemical, fluorescence polarization, uHTS (AID 602438). To be noted: FAM-RPARPAR peptide binding to NRP-1, fluorescence polarization; at 25 µM; stronger effect = higher value. Background: Polarisation of emitted light reports the rotation of a fluorescent probe.
Sequence of Neuropilin-1 (Homo sapiens) (O14786 whole entry, looked up): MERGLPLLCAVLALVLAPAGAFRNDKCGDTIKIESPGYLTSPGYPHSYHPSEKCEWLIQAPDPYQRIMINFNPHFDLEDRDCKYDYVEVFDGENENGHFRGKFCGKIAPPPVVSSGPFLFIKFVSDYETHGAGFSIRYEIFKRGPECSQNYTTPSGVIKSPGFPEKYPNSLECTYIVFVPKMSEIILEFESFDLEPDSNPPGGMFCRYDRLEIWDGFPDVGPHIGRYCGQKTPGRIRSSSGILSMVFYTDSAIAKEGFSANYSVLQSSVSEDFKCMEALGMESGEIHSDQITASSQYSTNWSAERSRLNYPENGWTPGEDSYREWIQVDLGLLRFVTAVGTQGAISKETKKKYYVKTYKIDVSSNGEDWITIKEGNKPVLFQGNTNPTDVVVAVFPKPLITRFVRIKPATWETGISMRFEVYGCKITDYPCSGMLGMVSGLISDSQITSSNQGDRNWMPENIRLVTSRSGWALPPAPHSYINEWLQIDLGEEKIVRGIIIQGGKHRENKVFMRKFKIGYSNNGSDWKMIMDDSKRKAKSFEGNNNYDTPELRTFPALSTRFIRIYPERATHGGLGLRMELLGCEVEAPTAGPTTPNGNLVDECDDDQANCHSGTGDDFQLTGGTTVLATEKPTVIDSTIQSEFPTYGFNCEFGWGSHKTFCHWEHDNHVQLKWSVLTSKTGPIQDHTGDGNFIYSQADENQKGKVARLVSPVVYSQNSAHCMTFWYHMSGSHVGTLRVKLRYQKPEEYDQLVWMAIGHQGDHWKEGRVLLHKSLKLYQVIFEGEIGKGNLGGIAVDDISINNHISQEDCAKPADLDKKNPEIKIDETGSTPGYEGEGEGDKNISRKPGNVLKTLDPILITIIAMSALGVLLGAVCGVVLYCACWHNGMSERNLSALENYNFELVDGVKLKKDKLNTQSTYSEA
In the case of `COc1cccc(-n2cc3c(c2-c2ccccc2)c(=O)n(C)c(=O)n3C)c1`, the inhibition – broadly, the drop in the measured response relative to a control, in per cent – was -0.7%.

As to `CCOC(=O)C1CCN(C(=O)c2ccccc2N(C)S(=O)(=O)c2ccccc2)CC1`, the inhibition is 7.6%. With `CC(=O)NNc1cc(=O)c2c(=O)n(C)c(=O)n(C)c2[nH]1` the figure was 21.9% (active). As for `CC(=O)N1CC2(C)CN(C(C)=O)CC(C)(C1)C2=O`, the figure is 11.7%. With `CC(C)CN(C(=O)c1cccc(S(=O)(=O)N2CCCCC2)c1)C1CCS(=O)(=O)C1` (stereo not given) the figure was -6.3%; with `COc1ccc(NC(=O)c2ccccc2CC[N+](=O)[O-])cc1`, 5.3%; with `COc1ccc(S(=O)(=O)N2CCCC(C(=O)Nc3ccc(NC(=O)c4ccccn4)cc3)C2)cc1` (stereo not given), 0.1%.

With `CC(=O)Nc1ccc(NC(=O)COc2ccccc2C(=O)Nc2cccc(Cl)c2Cl)cc1`, the inhibition is 4.5%.

`O=C(COc1ccc(S(=O)(=O)NCCc2ccccc2)cc1)N1CCCC1`: the inhibition is 0.6%. As for `CCN(CC)P(=O)(C(NC(=O)OC)C(F)(F)C(F)(F)C(F)(F)C(F)F)N(CC)CC` (stereo not given), the figure is 0.3%.

As to `CC(=O)N1CCC(C(=O)OCc2ccc(Cl)cc2)(c2ccccc2)CC1`, the inhibition is -3%.

As to `Cc1ccc(C(C(=O)NCC2CCCO2)N(C(=O)c2snc(C(N)=O)c2N)c2ccc(C(C)C)cc2)o1` (stereo not given), the inhibition was -5.9%. With `COc1cccc(C2/C(=C(/O)c3ccc(F)cc3)C(=O)C(=O)N2CCN(C)C)c1` (stereo not given) the figure was 4%; with `Cc1ccc([C@@H]2CC=C(C(=O)O)[C@H](c3cccc(Cl)c3)N2S(=O)(=O)c2ccc(C)cc2)cc1`, -10.9%; with `Cc1ccc(Nc2nnc(SC(C)C(=O)NC3CC3)s2)cc1` (stereo not given), -8.1%.

With `CC[C@@]1(C(=O)OC)N[C@H](CN(C)C(C)=O)[C@@H]2C(=O)N(C)C(=O)[C@@H]21`, the inhibition was -0.8%. As for `CC1O[C@@H](OC2C(O)C(C)O[C@H](OC(=O)[C@]34CCC(C)(C)C[C@H]3C3=CCC5[C@@]6(C)CC(O)C(O[C@@H]7OC(CO)C(O)[C@@H](O)[C@@H]7O)[C@@](C)(C(=O)O)C6CC[C@@]5(C)[C@]3(CO)CC4)C2O[C@H]2OC(C)[C@@H](O[C@@H]3OCC(O[C@@H]4OC(CO)C(O)[C@H](O)C4O)[C@@H](O)[C@@H]3O)[C@H](O)C2O)C(O)C(O)C1O` (stereo not given in full), the figure is 36.2% (active); as for `COc1cc(/C=C/C(=O)OCC(=O)Nc2cccc(Oc3ccccc3)c2)ccc1O`, -3.6%; as for `C[C@@H]1CN([C@H](C)CO)C(=O)CCCn2cc(nn2)CO[C@H]1CN(C)S(C)(=O)=O`, -4.3%. With `COc1ccc(NC(=O)C2C3CCC(O3)C2C(=O)O)cc1OC` (stereo not given) the figure was 4.9%; with `O=C(c1c(F)cccc1Cl)N1CCN(S(=O)(=O)c2ccc3c(c2)OCCCO3)CC1`, 2.8%.

As for `COc1ccc(-c2c(C#N)cnc(C)c2C)c(O)c1OC`, the inhibition is 37.9% (active).

Consider `C=C(C)CSc1nc(N)c2c3c(sc2n1)CCC3`, for which the inhibition was -0.3%. As for `Cc1ccc(C2=Nc3c(ccc4ccccc34)C(c3ccncc3)=NN2)cc1`, the figure is 25.8% (active); as for `CC(=O)Nn1cc2c(=O)n(C)c(=O)n(C)c2c1`, -0.7%.

Values taken from PubChem BioAssay AID602438 (Sanford-Burnham Center for Chemical Genomics, 2012).
